What all share (experiment): NCI-60 one-dose screen, 48 h (100 = growth as untreated, 0 = no growth, -100 = all killed)
Common to all, as to conditions: 10 µM unless noted

Test [1] deals with SR leukemia.
The subject of test [2] is RPMI-8226 leukemia.
Test [3] deals with OVCAR-8 ovarian.
For test [4], the system named is SK-OV-3 ovarian.
The subject of test [5] is IGROV1 ovarian.
In test [6] the test system is OVCAR-3 ovarian.
For test [7], the system named is HS 578T breast.
Test [8] deals with NCI/ADR-RES ovarian.
For test [9], the system named is OVCAR-5 ovarian.
In test [10] the test system is OVCAR-4 ovarian.

SMILES strings stand for the structures. Values joined by “and” are separate entries in the source; they are usually repeats but may differ in a detail not shown here. Identical values can stand only once. The panel holds about 83,000 compounds, 20% with a hit somewhere; the sample as a whole holds those more often.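 Step 1: grow cells in 96-well plates. Step 2: add test compound at a single concentration. Step 3: incubate 48 h. Step 4: record percent growth.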 Active and inactive are the calls of the source. The calls were made as follows: active = growth percent below 10; inactive = the rest.

Take `C=CCOc1ccc(/C=C2\SC(=S)N(CCc3ccc(O)cc3)C2=O)cc1`: the growth was 38.6% (inactive) in [1]; 76.8% (inactive) in [2]; 97.5% (inactive) in [3]; 115% (inactive) in test [4]; 59.4% (inactive) in test [5]; 100% (inactive) in test [6]. Also, the growth in test [7] was 95% (inactive); in [8] it was 98.9% (inactive).

For `Nc1ccccc1SC(CC(=O)c1ccccc1)c1ccc([N+](=O)[O-])cc1` (stereo unspecified), the growth in test [1] is 13.4% (inactive) and 2.29% (active); in test [2] it was -1.33% (active) and -0.234% (active); in [9], 118% (inactive) and 114% (inactive); in [10], 93.8% (inactive) and 87.8% (inactive); in [4], 108% (inactive) and 95% (inactive); in [5], 117% (inactive) and 76.1% (inactive). The growth in test [6] was 105% (inactive) and 63.8% (inactive); in test [7], 103% (inactive) and 105% (inactive); in test [8], 98.2% (inactive) and 91.9% (inactive).

For `Cc1ccc(S(=O)(=O)OC[C@@]2(C)CC[C@]3(C)CC[C@]4(C)C(=CC[C@@H]5[C@@]6(C)CCCNC(C)(C)[C@@H]6CC[C@]54C)[C@@H]3C2)cc1`, the growth in test [1] is -39.3% (active); in test [2], -57.8% (active); in test [9], -84% (active); in [10], -78.5% (active); in test [4], 75.2% (inactive); in test [5], -84.9% (active). The growth in test [6] is -95.8% (active); in test [7], -20% (active); in [8] it was -65.8% (active).

Turning to `NC(=O)c1c(NC(=O)/C=C/c2cccs2)sc2c1CCC(=O)C2`, the growth in test [1] was 11.2% (inactive); in test [2], -9.58% (active); in test [9], 79.3% (inactive); in [10] it was 14.2% (inactive); in [4] it was 94.7% (inactive); in test [5], 24.4% (inactive). Further, the growth in [6] is 13.8% (inactive); in test [7], 26.7% (inactive); in test [8] it was 52.4% (inactive).

With `CC1=CC(C)(C)NC(=S)N1c1ccc(Cl)cc1`, the growth in test [1] was 97.8% (inactive) and 93% (inactive); in test [2], 100% (inactive); in [9] it was 95% (inactive) and 104% (inactive); in [10] it was 103% (inactive); in [4] it was 122% (inactive) and 93.2% (inactive); in [5], 96.4% (inactive). Further, the growth in test [6] is 110% (inactive) and 104% (inactive); in test [7], 102% (inactive) and 113% (inactive); in test [8], 103% (inactive) and 112% (inactive).

On to `COc1ccc(C/C(C)=C(/c2ccc(OCCN3CCCC3)cc2)c2ccc(OC(=O)NCc3ccccc3)cc2)cc1`, for which the growth is -22.6% (active) in test [1]; 66.7% (inactive) in test [2]; 81% (inactive) in [9]; 81.6% (inactive) in [10]; 104% (inactive) in test [4]; 101% (inactive) in [5]. In addition, the growth is 89.8% (inactive) in test [6], 81.1% (inactive) in test [7] and 97.1% (inactive) in [8].

Regarding `O=C1C(=C(O)c2ccccc2)C(=O)c2ccccc21`, the growth was 115% (inactive) in test [1]; 94.3% (inactive) in [2]; 104% (inactive) in test [9]; 101% (inactive) in [10]; 106% (inactive) in test [5]; 109% (inactive) in test [6]. In addition, the growth was 120% (inactive) in [7] and 108% (inactive) in test [8].

With `COc1cc(/C=N/NC(=O)CCN2c3ccccc3Sc3ccccc32)cc(OC)c1OC`, the growth was 72% (inactive) in test [1]; 54.7% (inactive) in [2]; 89% (inactive) in [9]; 68.3% (inactive) in test [10]; 105% (inactive) in [4]; 91.2% (inactive) in [5]. Besides, the growth in test [6] is 99.5% (inactive); in test [7] it was 93.7% (inactive); in test [8] it was 87.6% (inactive).

As to `COC(=O)c1nc(-c2ccccc2)oc1S(=O)(=O)N(C)CCO`, the growth was 8.68% (active) in test [1]; 42.4% (inactive) in [2]; 82.5% (inactive) in [9]; 77.4% (inactive) in test [10]; 89.8% (inactive) in [4]; 69.2% (inactive) in [5]. Besides, the growth is 34.7% (inactive) in [6], 99.5% (inactive) in test [7] and 97.2% (inactive) in [8].

Regarding `CC(C)=CCc1cc(O)c(O)c2oc3cc(O)cc(O)c3c(=O)c12`, the growth in [1] is 25.9% (inactive); in [2], 48.2% (inactive); in test [9], 75% (inactive); in [10] it was 62.5% (inactive); in [4], 65.7% (inactive); in test [5], 55% (inactive). Also, the growth in test [6] was 67.4% (inactive); in test [7], 92.2% (inactive); in [8], 28.2% (inactive).

As for `O=C(N/N=C/c1ccc(O)cc1O)c1cccc(Nc2ccnc(C(F)(F)F)c2)c1`, the growth in [1] is 21.7% (inactive); in [2] it was 30.8% (inactive); in test [9] it was 47.8% (inactive); in test [10], 39.9% (inactive); in test [4], 25.1% (inactive); in test [5], 34.2% (inactive). Also, the growth was 32% (inactive) in [6], 44.8% (inactive) in test [7] and 49.6% (inactive) in test [8].

Turning to `CCCCCCCCn1ccc2cc(NC(=O)CN3CCN(c4nc(C)cc(N5CCCCC5)n4)CC3)ccc21`, the growth was 53.3% (inactive) in [1]; 59.9% (inactive) in test [2]; 103% (inactive) in [9]; 82.7% (inactive) in [10]; 98.8% (inactive) in [4]; 73.9% (inactive) in test [5]. The growth was 94.4% (inactive) in [6], 91.5% (inactive) in test [7] and 85.8% (inactive) in [8].

For the origin of these results see PubChem BioAssay (NCI).
